FEN1 inh – human FEN1 inhibition | 0.35% of 390,000 active | Potency, µM (top dose mostly 114 µM), without a hit: top-dose activity change, negative = inhibition, hits mostly inhibitors | Recombinant FEN1 flap cleavage, fluorescence, 15 min; also: nearly all actives have a fitted effect of over 65% in size
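Potency values derive from four-parameter Hill fits of normalized qHTS data. The reaction used 10 nM FEN1 preincubated 15 min at room temperature with compound, then 50 nM DNA substrate, read at 0 and 15 min.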
RECQ1 inh – blocks DNA unwinding by human RECQ1 | P46063 | RECQ1 DNA unwinding, red fluorescence kinetic read | Potency, µM (series often up to 57.3 µM), for inactives: top-dose activity, negative = inhibition, actives largely listed as inhibitors | 0.54% of 240,000 active | AID 2549;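 also: plate controls were vehicle for no effect and no enzyme for full effect; nearly all actives have a fitted effect of over 30% in size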
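RECQ1T1 50 nM; forked duplex (20 bp + 30-nt ss tails) 200 nM, ATP 2 mM final; pH 8.0, 2 mM MgCl2, 2.5 ug/ml poly(dI-dC); 15 min compound preincubation; discontinuous kinetic read over 2 h at RT.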
GLS inhibitor – glutaminase GLS (human) inhibition; GLS enzymatic activity, qHTS titration; Potency, µM (highest dose often 45.5 µM), for the others: at the top dose activity change, negative = inhibition, actives largely listed as inhibitors; 0.21% of 410,000 active; O94925
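Enzyme dispensed in phosphate buffer (45 mM, pH 8.2, 0.02% Tween-20), compounds pinned in, then 1 mM L-glutamine solution and the glutamate oxidase–HRP–Amplex Red mix added; fluorescence read immediately and again after 30 min at room temperature.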
PGK inhibitor – T. brucei PGK inhibition; PGK/GAPDH coupled, Kinase-Glo luminescence, 60 min; Potency, µM (highest dose often 57.5 µM), for the others: at the top dose activity change, negative = inhibition, actives largely listed as inhibitors; 0.043% of 380,000 active; also: nearly all actives have a fitted effect of over 60% in size
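Luminescent ATP detection (Kinase-Glo Plus) follows a 60-minute room-temperature incubation, with wells lacking PGK as controls. Buffer: 100 mM TEA (pH 7.6), 5 mM MgCl2, 0.01% Tween-20. Coupling enzyme GAPDH (100 nM final) supplies unstable 1,3-BPG in-well.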
APE1 inh – blocks human APE1 abasic DNA cleavage. P27695. recombinant APE1, TAMRA/BHQ-2 abasic DNA cleavage fluorescence. Potency, µM (top dose mostly 65.8 µM), for the others: top-dose activity change, negative = inhibition, usual class: inhibitors. 0.35% of 350,000 active. AID 2517;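 also: plate controls were vehicle for no effect and reference inhibitor for full effect; nearly all actives have a fitted effect of over 55% in size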
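Kinetic fluorescence read (525 ex/598 em nm, three reads 60 s apart) of AP-site incision; signal = third minus first read. Enzyme 0.75 nM, dual-labelled THF duplex 50 nM, compound preincubation 15 min RT.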
BLM helicase inh – blocks DNA unwinding by human BLM helicase | Potency, µM (series often up to 56.1 µM), inactives show at the top dose activity change, negative = inhibition, hits mostly inhibitors | AID 2528 | 0.2% of 350,000 active | recombinant BLM DNA unwinding, fluorescence dequenching;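 also: plate controls were vehicle for no effect and no enzyme for full effect; nearly all actives have a fitted effect of over 35% in size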
Target sequence (P54132 whole entry, looked up): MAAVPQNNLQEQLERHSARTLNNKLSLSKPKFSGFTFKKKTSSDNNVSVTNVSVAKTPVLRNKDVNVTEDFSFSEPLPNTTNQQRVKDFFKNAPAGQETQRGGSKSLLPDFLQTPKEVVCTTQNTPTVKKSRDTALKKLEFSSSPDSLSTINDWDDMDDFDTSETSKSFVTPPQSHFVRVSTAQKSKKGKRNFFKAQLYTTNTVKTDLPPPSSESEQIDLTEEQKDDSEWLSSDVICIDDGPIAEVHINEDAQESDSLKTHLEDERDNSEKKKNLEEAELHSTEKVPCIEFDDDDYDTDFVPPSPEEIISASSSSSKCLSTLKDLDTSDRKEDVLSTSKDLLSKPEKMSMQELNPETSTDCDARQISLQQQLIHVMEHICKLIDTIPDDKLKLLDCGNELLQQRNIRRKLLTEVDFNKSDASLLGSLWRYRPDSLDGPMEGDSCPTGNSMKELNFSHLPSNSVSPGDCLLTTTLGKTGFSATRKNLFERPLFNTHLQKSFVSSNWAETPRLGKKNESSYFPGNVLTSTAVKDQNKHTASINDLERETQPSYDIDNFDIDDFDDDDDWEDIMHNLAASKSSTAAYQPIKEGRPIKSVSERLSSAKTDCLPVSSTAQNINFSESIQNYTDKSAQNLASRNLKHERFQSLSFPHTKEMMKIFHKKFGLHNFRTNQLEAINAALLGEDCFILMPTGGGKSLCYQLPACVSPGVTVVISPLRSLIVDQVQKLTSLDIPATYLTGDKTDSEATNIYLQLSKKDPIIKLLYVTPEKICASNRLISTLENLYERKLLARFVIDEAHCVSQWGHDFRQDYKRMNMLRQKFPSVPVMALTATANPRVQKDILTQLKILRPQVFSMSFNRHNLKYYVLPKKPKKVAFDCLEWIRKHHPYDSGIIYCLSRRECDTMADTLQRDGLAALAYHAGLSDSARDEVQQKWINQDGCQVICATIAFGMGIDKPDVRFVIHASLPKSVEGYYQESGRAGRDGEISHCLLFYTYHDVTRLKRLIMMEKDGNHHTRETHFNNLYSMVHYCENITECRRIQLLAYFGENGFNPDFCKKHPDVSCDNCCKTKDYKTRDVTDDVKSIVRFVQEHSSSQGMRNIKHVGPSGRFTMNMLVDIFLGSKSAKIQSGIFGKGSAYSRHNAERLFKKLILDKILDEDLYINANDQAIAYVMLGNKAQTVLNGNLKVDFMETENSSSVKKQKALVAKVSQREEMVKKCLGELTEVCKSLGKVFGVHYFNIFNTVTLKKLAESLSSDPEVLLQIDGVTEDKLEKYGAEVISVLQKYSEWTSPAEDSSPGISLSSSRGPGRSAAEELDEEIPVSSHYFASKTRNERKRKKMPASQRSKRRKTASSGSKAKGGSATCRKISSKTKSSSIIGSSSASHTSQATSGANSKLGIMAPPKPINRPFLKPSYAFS
* marks the source's active call; other numbers are inactive results; i = inactive; ? = inconclusive; . = no result shown; ! = a repeat was not active; [ ] = another dose, or the depositor's remark. In the library only some 0.86% were active in any assay of this set; here they are far more common. Calls follow the shape of the dose curve; as a rule, active = well fitted curve in the direction sought with a large enough effect; inconclusive = small, poorly fitted or top-dose-only effect, or another doubt; inactive = no such curve, though single readings can be large; an effect the other way counts as inactive or inconclusive. Unless noted, % is scaled to controls: 0 for no effect and ±100 for the full control effect; potency is read from the fitted curve at half-maximal effect.

SMILES	FEN1 inh	RECQ1 inh	GLS inhibitor	PGK inhibitor	APE1 inh	BLM helicase inh
Cc1ccc(C)c(N2C(=N)S/C(=C\c3ccc(-c4ccccc4C(=O)O)o3)C2=O)c1	-14%	-8%	0%	0%	?	-4%
N[C@@H](Cc1cc(I)c(Oc2ccc(O)c(I)c2)c(I)c1)C(=O)O	?	-3%	16µM*!	?	-4%	25µM*!
CC1=NOC(=O)/C1=C\c1ccc(-c2cccc(Cl)c2)o1	50µM*	?	-25%	-5%	?	-15%
O=C(C[n+]1cccc2cccc(O)c21)c1ccc(Cl)cc1	-4%	.	.	.	.	.
COc1cc2c(N3CCN(C(=O)Nc4ccc(OC(C)C)cc4)CC3)ncnc2cc1OCCCN1CCCCC1	.	.	14%	.	.	.
N=C1S/C(=C\c2ccco2)C(=O)N1c1ccc2c(c1)OCO2	-14%	-14%	?	-28%	?	?
c1ccc(C[n+]2csc3ccccc32)cc1	2%	i	36%	-2%	-1%	0%
O=C(CCCCCNC(=O)c1ccccc1Br)N=Nc1c(O)[nH]c2ccccc12	-14%	i	-2%	-3%	25µM*	-4%
CC(=O)n1c(-c2ccccc2)c(-c2ccccc2)n(C)c1=O	2%	.	32µM*	3%	.	.
Cc1ccc(/C=C2\SC(=S)N(CCC(=O)NNC(=O)c3ccc(O)cc3)C2=O)cc1	-9%	.	5%	-7%	13%	-4%
Cc1ccc(S(=O)(=O)Nc2ccc(Br)cc2C(NCC(=O)O)c2ccccc2)cc1 (stereo unspecified)	-2%	-2%	9%	1%	7%	1%
CSc1nc(SCC(N)=O)c2c3c(sc2n1)CN(C)CC3	50µM*	i	-7%	-7%	-8%	74%
c1cc2c(cc1C1=NNC(=NC3CC3)SC1)OCCO2	14%	-4%	-8%	13µM*	-4%	-1%
Cc1c(Cl)cccc1N1CC(C)(C)C1=O	3%	18µM*	0%	-4%	-4%	0%
O=C(O)c1cc(N/N=C/c2c[nH]c3ccccc23)ccc1Cl	-12%	.	14µM*	-1%	61%	0%
COc1ccc(/C=N/Nc2cc(C)nc(-n3nc(C)cc3C)n2)c(OC)c1	-23%	-3%	11%	-1%	-1%	-8%
CC(C)(C)n1ncc2c(=O)n(Cc3ccc(OC(F)(F)F)cc3)cnc21	-23%	.	.	.	3%	.
c1ccc2c(CCC3CCNCC3)c[nH]c2c1	.	.	17%	.	.	.
Oc1ccc(Nc2ccc3ccccc3c2)cc1	-3%	.	14µM*	-8%	.	.
NC(C(=O)N[C@@H]1C(=O)N2C(C(=O)O)=C(Cl)CS[C@H]12)c1ccccc1 (stereo partly specified)	.	-16%	.	.	19%	.
Cc1ccccc1-c1nc(NCc2cccs2)c2ccccc2n1	.	-14%	.	.	?	-14%
CC(C)CN(CC(C)C)c1nc(N)c(C#N)c(CC#N)c1C#N	1%	28µM*	-6%	-7%	12%	-8%
CCOC(=O)C1=C(C)N=c2s/c(=C/c3ccc(OCC(=O)O)c(OC)c3)c(=O)n2C1c1ccc(Cl)cc1 (stereo unspecified)	50µM*	.	?	14µM*	.	.
CCOc1ccccc1Nc1nc(-c2cccc(Cl)c2)c2c(n1)-c1ccccc1OC2	50µM*	.	2%	-4%	.	-5%
COc1ccc(C(=O)O/N=C(\C)c2ccccc2)cc1	-8%	-3%	1%	22µM*	-1%	-6%
SMILES	FEN1 inh	RECQ1 inh	GLS inhibitor	PGK inhibitor	APE1 inh	BLM helicase inh
CCOC(=O)c1sc(NNC(=O)c2ccc(C)cc2)nc1C	12%	-5%	1.3µM*	i	-2%	-1%
Cc1nnc(Sc2cc(NCCCO)c([N+](=O)[O-])c3nonc23)s1	45µM*	-4%	?	-5%	-4%	-15%
CC(N=Cc1cc([N+](=O)[O-])ccc1O)c1ccccc1 (stereo unspecified)	-6%	-1%	25%	-2%	3%	1%
CN(CCO)c1nc(N)c(C#N)c(CC#N)c1C#N	2%	-11%	?	-1%	0%	-9%
NC(=O)C1CCN(C(=O)c2ccc(NC(=O)c3nsc4ccccc34)cc2)CC1	-4%	.	16%	-5%	.	0%
Cn1cccc1CC(=O)N/N=C/C=C/c1ccco1	-13%	-3%	-1%	-8%	6%	25µM*
O=C(NNc1ccc(-c2csnn2)cc1)c1ccccc1C(F)(F)F	-2%	-8%	11µM*	-6%	-7%	-4%
O=C(NCCc1ccc(F)cc1)C(=O)NCC(c1cccs1)S(=O)(=O)c1ccccc1 (stereo unspecified)	3%	.	5%	-5%	.	0%
C/C(N)=C(/C#N)C(=O)CSc1nnc(NC(C)C)s1	35µM*	-14%	?	-16%[11.5 µM]	?	-13%
CCCCOc1ccc(CSC(=N)N)cc1Cl	-10%	-3%	20µM*	20%	1%	2%
CC(C)c1onc(C(=O)Nc2sc3c(c2C#N)CCC3)c1[N+](=O)[O-]	0%	40µM*	4%	i	?	-15%
COc1ccc(/C=C2\C=Cc3ccccc32)cc1	-3%	.	.	.	.	.
CC(=O)N1CCc2cc(Br)cc(S(=O)(=O)N3CCC(C(=O)Nc4ccc(C(C)C)cc4)CC3)c21	89µM*	.	-1%	-12%	.	-5%
COCCCn1c(=NC(=O)c2ccccc2)c(C#N)cc2c(=O)n3cccc(C)c3nc21	-2%	6%	7%	-4%	-4%	-7%
N#Cc1c([N+](=O)[O-])cc([N+](=O)[O-])cc1S(=O)(=O)Cc1ccccc1	79µM*	.	-2%	2%	-7%	.
CC1(C)C=C2C(=NN(c3ccccc3)C(N)=C2C#N)CO1	0%	.	3%	5%	5%	18µM*
CC(C)C[C@H](NC(=O)c1ccc(NCc2cnc[nH]2)cc1-c1cccc2ccccc12)C(=O)O	.	-3%	.	.	-10%	0%
CN(C)/C=C1\SC(=S)N(c2ccc(F)cc2)C1=O	-1%	i	-9%	-4%	0%	0%
C=CCn1c(SCC(=O)NC(=O)NCc2ccco2)nc2sc(CC)cc2c1=O	-10%	-26%	-1%	-15%	32µM*	-21%
C=C1c2cccc(O)c2C(=O)C2C(=O)[C@]3(O)C(=O)C(C(N)=O)C(=O)[C@@H](N(C)C)[C@@H]3[C@@H](O)[C@H]12 (stereo partly specified)	14µM*	.	8.9µM*	-28%	15%	.
CCC(=O)Nc1ccc2nc3c(=O)n(C)c(=O)n(C)c3nc2c1	-21%	.	0%	2%	.	-5%

High-throughput results deposited in PubChem BioAssay by National Center for Advancing Translational Sciences (NCATS).
